The values that follow come from PubChem BioAssay (EPA / NIEHS).

Read-out in assay [1]: Interleukin-6 (IL6), IL6 (gene 3569)
Nature of the assay: BSK_CASM3C_IL6: BioMAP Diversity Plus: CASM3C Assay for Interleukin-6 (IL6) Biomarker Activity for (AID 2283040). The note with it: primary human coronary artery smooth muscle cells; actives raise or lower the signal.

Read-out in assay [2]: Tissue plasminogen activator (tPA), PLAT (gene 5327)
As to the kind of experiment: BSK_BE3C_tPA: BioMAP Diversity Plus: BE3C Assay for Tissue plasminogen activator (tPA) Biomarker Activity (AID 2283041).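 As to outcome: tPA level quantified by ELISA one day after compound addition.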 The note with it: primary human bronchial epithelial cells; actives raise or lower the signal. The procedure, abridged:
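Gain- or loss-of-signal in tPA, measured by ELISA, derived by bidirectional fitting against DMSO. Cells: human primary bronchial epithelial; read at 24 h after chemical dosing.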

Read-out in assay [3]: Interleukin-8 (IL8), CXCL8 (gene 3576)
As to the kind of experiment: BSK_CASM3C_IL8: BioMAP Diversity Plus: CASM3C Assay for Interleukin-8 (IL8) Biomarker Activity (AID 2283042).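 Also: IL-8 protein level quantified by ELISA.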 The note with it: primary human coronary artery smooth muscle cells; actives raise or lower the signal.

Read-out in assay [4]: Human Leukocyte Antigen - DR isotype (HLADR), HLA-DRA (gene 3122)
Nature of the assay: BSK_CASM3C_HLADR: BioMAP Diversity Plus: CASM3C Assay for Human Leukocyte Antigen - DR isotype (HLADR) Biomarker Activity (AID 2283043).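 Also: cell-surface HLA-DR protein level quantified by ELISA.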 The note with it: primary human coronary artery smooth muscle cells; actives raise or lower the signal.

Read-out in assay [5]: Macrophage colony-stimulating factor (MCSF), CSF1 (gene 1435)
As to the kind of experiment: BSK_CASM3C_MCSF: BioMAP Diversity Plus: CASM3C Assay for Macrophage colony-stimulating factor (MCSF) Biomarker Activity (AID 2283044).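 Also: M-CSF protein amount quantified by ELISA after 24 h exposure.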 The note with it: primary human coronary artery smooth muscle cells; actives raise or lower the signal.

Read-out in assay [6]: Low-density lipoprotein receptor (LDLR), LDLR (gene 3949)
Nature of the assay: BSK_CASM3C_LDLR: BioMAP Diversity Plus: CASM3C Assay for Low-density lipoprotein receptor (LDLR) Biomarker Activity (AID 2283045).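 Also: LDLR protein level on the cell surface quantified by ELISA.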 Conditions: primary human coronary artery smooth muscle cells; actives raise or lower the signal.

Read-out in assay [7]: Monocyte Chemoattractant Protein-1 (MCP1), CCL2 (gene 6347)
Nature of the assay: BSK_CASM3C_MCP1: BioMAP Diversity Plus: CASM3C Assay for Monocyte Chemoattractant Protein-1 (MCP1) Biomarker Activity (AID 2283046).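 Also: MCP-1 level quantified by ELISA 24 h after dosing.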 The note with it: primary human coronary artery smooth muscle cells; actives raise or lower the signal.

Assay [8] in a line: BSK_CASM3C_Proliferation: Cell Proliferation Assessment in the BioMAP Diversity Plus: CASM3C Assay (AID 2283047).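 Also: sulforhodamine B total protein stain as relative cell number at 560 nm; sub-confluent cells exposed 48 h before staining; fitted both ways against DMSO so gain or loss of cell number.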 The note with it: primary human coronary artery smooth muscle cells.
Read-out in assay [9]: Monokine induced gamma interferon (MIG), CXCL9 (gene 4283)
Nature of the assay: BSK_CASM3C_MIG: BioMAP Diversity Plus: CASM3C Assay for Monokine induced gamma interferon (MIG) Biomarker Activity (AID 2283048).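 Also: MIG protein level measured by ELISA.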 The note with it: primary human coronary artery smooth muscle cells; actives raise or lower the signal.

Read-out in assay [10]: serum amyloid A (SAA), SAA1 (gene 6288)
Nature of the assay: BSK_CASM3C_SAA: BioMAP Diversity Plus: CASM3C Assay for serum amyloid A (SAA) Biomarker Activity (AID 2283049).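 Also: SAA protein level quantified by ELISA.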 The note with it: primary human coronary artery smooth muscle cells; actives raise or lower the signal.

Values joined by “and” are separate entries in the source; they are usually repeats but may differ in a detail not shown here. Identical values can stand only once. Active and inactive are the calls of the source. The calls were made as follows: active = hit-call score of the fitted dose curve at least 0.9, where 1 is the maximum; inactive = score below 0.9.

For the molecule `O=C(c1ccccc1)c1ccc(O)cc1O`, the outcome in assay [1], in [2], in assay [3], in assay [4], in [5] and in [6] was inactive. Moreover, the result in [7], in assay [8], in assay [9] and in assay [10] was inactive.
As for `NC(=O)C(F)(F)C(F)(F)C(F)(F)C(F)(F)C(N)=O`, the outcome in assay [1], in assay [2], in [3], in [4], in assay [5] and in assay [6] was inactive. Further, the outcome in [7], in [8], in [9] and in assay [10] was inactive.
Regarding `O=C(F)C1(F)C(F)(F)C(F)(F)C(F)(F)C(F)(F)C1(F)F`, the result in assay [1], in assay [2], in assay [3], in assay [4], in assay [5] and in assay [6] was inactive. The result in assay [7], in assay [8], in [9] and in [10] was inactive.
Take `Brc1nc2ccccc2s1`: the result in assay [1], in [2], in [3], in [4], in assay [5] and in assay [6] was inactive. Moreover, the outcome in [7], in assay [8], in assay [9] and in [10] was inactive.
In the case of `CCOC(C=C(C)CCC=C(C)C)OCC`, the AC50 is 20 µM (active) in assay [1]; 20 µM (active) in assay [4]; 20 µM (active) in [5]; 10.3 µM (active) in assay [6]; 28.9 µM (active) in [7]; 33.7 µM (active) in [8]. In addition, in [9], the AC50 was 34.4 µM (active). Besides, the outcome in [2], in assay [3] and in assay [10] was inactive.
`O=S(=O)(O)CCC(F)(F)C(F)(F)C(F)(F)C(F)(F)F`: the outcome in assay [1], in assay [2], in assay [3], in assay [4], in assay [5] and in assay [6] was inactive. Further, the result in [7], in [8], in assay [9] and in assay [10] was inactive.
`O=C(O)CCC(F)(F)C(F)(F)C(F)(F)F`: the outcome in assay [1], in assay [2], in assay [3], in assay [4], in assay [5] and in [6] was inactive. In addition, the outcome in assay [7], in assay [8], in assay [9] and in assay [10] was inactive.
Consider `O=S(=O)(Cl)C(F)(F)C(F)(F)C(F)(F)C(F)(F)C(F)(F)C(F)(F)C(F)(F)C(F)(F)F`, for which the result in [1], in assay [3], in assay [4], in [5], in assay [6] and in [7] was inactive. Besides, the outcome in assay [8], in assay [9] and in assay [10] was inactive. Further, in assay [2], the AC50 was 48.7 µM (active) and 48.8 µM (active).
Take `C=CC(=O)OCC(F)(F)C(F)(F)C(F)(F)COC(=O)C=C`: the AC50 was 30 µM (active) and 17 µM (active) in assay [1]; 15.4 µM (active) and 11.4 µM (active) in assay [2]; 26.6 µM (active) and 22.5 µM (active) in [3]; 38.6 µM (active) and 27.7 µM (active) in assay [4]; 40.1 µM (active) and 34.8 µM (active) in [5]; 42.2 µM (active) and 42.9 µM (active) in assay [6]. For the same molecule, the AC50 in assay [7] was 44.3 µM (active) and 42.5 µM (active); in [8] it was 8.23 µM (active) and 8.81 µM (active); in [9], 27.1 µM (active) and 25.4 µM (active); in assay [10] it was 41.4 µM (active) and 33.7 µM (active).
For `FC(F)(F)C(F)(F)C(F)(F)CC1CO1` (stereo not given), the result in assay [1], in assay [2], in assay [3], in [4], in assay [5] and in [6] was inactive. Further, the outcome in assay [7], in [8], in assay [9] and in [10] was inactive.
Consider `NS(=O)(=O)C(F)(F)C(F)(F)C(F)(F)C(F)(F)C(F)(F)C(F)(F)F`, for which the result in [1], in assay [3], in [4], in [5], in assay [6] and in assay [7] was inactive. For the same molecule, the outcome in assay [8], in assay [9] and in assay [10] was inactive. Moreover, the AC50 in assay [2] is 49 µM (active) and 47.5 µM (active).
With `C[Si](Cl)(Cl)CCC(F)(F)C(F)(F)C(F)(F)C(F)(F)C(F)(F)C(F)(F)F`, the outcome in assay [1], in assay [2], in assay [3], in assay [4], in assay [5] and in assay [6] was inactive. The outcome in assay [7], in [8], in assay [9] and in assay [10] was inactive.
`Cc1ccc(S(=O)(=O)C(I)I)cc1`: the AC50 in assay [1] is 2.67 µM (active); in assay [2] it was 5.4 µM (active); in assay [3] it was 3.52 µM (active); in assay [4], 2.61 µM (active); in assay [5], 2.17 µM (active); in assay [7], 2.78 µM (active). In addition, the figures for the AC50 in [8], in [9] and in assay [10] were 1.37 µM (active), 5.05 µM (active) and 987 nM (active), respectively. In addition, in [6], the outcome was inactive.
On to `OCC(F)(F)C(F)(F)C(F)(F)C(F)(F)C(F)(F)C(F)(F)CO`, for which the result in assay [1], in assay [2], in assay [3], in assay [4], in [5] and in assay [6] was inactive. The outcome in assay [7], in [8], in [9] and in assay [10] was inactive.
Regarding `O=C(O)C(F)(F)C(F)(F)C(F)(F)C(=O)O`, the outcome in [1], in [2], in assay [3], in assay [4], in [5] and in assay [6] was inactive. The outcome in assay [7], in assay [8], in assay [9] and in [10] was inactive.
As to `NC(=O)C(F)(F)C(F)(F)C(F)(F)C(F)F`, the outcome in [1], in [2], in assay [3], in assay [4], in assay [5] and in assay [6] was inactive. The result in [7], in [8], in assay [9] and in assay [10] was inactive.
Consider `FC(F)(F)C(F)(F)C(F)(F)C(F)(F)C(F)(F)C(F)(F)C(F)(F)CCI`, for which the result in assay [1], in [2], in assay [3], in [4], in assay [5] and in [6] was inactive. Moreover, the result in [7], in assay [8], in assay [9] and in assay [10] was inactive.
